Assay results: the supplement of paper PMC10849652
About 8,800 targets were measured; listed, in parts, are those with a hit and a random draw of the rest. About 0.5% of all pairs of compound and target were hits. Unmarked numbers belong to inactive results.

Tests used:
Assay in all cases: log2 fold change, soluble protein after heating vs DMSO (PISA); higher = thermal stabilisation; K562 lysate, 10 uM; active = over 0.2 and 3.5 SD of the protein, either way, in both replicates (recomputed)
[1] = compound: C1=CC=C(C=C1)[C@H](COC2=CC3=C(C=C2)NC(=O)N3)NC(=O)C4=CC=CN(C4=O)CC5=CC(=C(C=C5)F)F
Method in brief: (§1)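 Log-two fold change in thermal stability relative to solvent controls is reported from duplicates. For each sample, crude K562 extract from dounce-homogenised pellets in PBS pH 7.4 with 1 mM MgCl2, at 1 mg/mL protein, was treated with 10 μM compound for 30 min. Aliquots heated for 3 min across 48°C-58°C were pooled, brought to 0.5% NP-40 at 4°C and cleared at 21,000xg for 90 min. The supernatant was quantified by TMTpro 16plex LC-MS/MS with channel sums equalised.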

[2] = compound: CC1=C(SC2=C1C(=N[C@H](C3=NN=C(N32)C)CC(=O)N)C4=CC=C(C=C4)Cl)C
Method in brief: as §1

[3] = compound: CC1=C2C(=CC=C1)N=C(N(C2=O)C3=CC=CC=C3C)CN4C=NC5=C(N=CN=C54)N
Method in brief: as §1

[4] = compound: Cc1sc2c(c1C)C(c1ccc(Cl)cc1)=N[C@@H](CC(=O)OC(C)(C)C)c1nnc(C)n1-2
Method in brief: as §1

[5] = compound: c1ccc([C@@H]2C[C@H]2NC2CCNCC2)cc1
Method in brief: as §1

UniProt Q8NE86, sequence (Q8NE86 whole entry, looked up): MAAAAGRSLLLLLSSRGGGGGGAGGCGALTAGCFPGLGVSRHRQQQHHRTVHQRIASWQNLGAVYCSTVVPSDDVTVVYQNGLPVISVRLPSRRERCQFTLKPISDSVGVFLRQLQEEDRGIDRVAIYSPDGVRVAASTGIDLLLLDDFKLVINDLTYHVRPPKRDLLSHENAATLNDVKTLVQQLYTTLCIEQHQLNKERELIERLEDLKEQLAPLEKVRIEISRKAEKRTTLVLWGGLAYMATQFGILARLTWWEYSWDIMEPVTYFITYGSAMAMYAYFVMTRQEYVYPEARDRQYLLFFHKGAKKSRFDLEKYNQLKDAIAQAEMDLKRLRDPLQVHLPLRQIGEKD
UniProt Q09328, sequence (Q09328 whole entry, looked up): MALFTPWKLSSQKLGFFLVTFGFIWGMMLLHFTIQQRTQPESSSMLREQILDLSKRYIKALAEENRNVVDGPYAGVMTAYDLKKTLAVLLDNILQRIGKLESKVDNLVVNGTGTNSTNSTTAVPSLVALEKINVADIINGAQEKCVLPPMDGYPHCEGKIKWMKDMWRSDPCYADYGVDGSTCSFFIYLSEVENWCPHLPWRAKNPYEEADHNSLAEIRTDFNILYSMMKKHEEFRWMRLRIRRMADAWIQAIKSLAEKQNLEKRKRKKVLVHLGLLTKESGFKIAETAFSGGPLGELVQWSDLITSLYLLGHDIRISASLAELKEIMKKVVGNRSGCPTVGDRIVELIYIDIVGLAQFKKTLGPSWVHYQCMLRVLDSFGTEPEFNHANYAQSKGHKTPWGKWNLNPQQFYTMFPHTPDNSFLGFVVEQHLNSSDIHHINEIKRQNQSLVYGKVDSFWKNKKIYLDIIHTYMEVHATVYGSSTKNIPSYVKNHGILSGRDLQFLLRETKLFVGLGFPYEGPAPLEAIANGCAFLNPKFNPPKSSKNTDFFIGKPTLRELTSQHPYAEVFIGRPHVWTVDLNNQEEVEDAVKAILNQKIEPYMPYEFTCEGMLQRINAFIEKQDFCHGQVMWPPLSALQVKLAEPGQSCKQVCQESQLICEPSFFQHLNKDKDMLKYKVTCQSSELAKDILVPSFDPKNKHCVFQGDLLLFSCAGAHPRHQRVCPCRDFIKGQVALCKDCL
UniProt P28838, sequence (P28838 whole entry, looked up): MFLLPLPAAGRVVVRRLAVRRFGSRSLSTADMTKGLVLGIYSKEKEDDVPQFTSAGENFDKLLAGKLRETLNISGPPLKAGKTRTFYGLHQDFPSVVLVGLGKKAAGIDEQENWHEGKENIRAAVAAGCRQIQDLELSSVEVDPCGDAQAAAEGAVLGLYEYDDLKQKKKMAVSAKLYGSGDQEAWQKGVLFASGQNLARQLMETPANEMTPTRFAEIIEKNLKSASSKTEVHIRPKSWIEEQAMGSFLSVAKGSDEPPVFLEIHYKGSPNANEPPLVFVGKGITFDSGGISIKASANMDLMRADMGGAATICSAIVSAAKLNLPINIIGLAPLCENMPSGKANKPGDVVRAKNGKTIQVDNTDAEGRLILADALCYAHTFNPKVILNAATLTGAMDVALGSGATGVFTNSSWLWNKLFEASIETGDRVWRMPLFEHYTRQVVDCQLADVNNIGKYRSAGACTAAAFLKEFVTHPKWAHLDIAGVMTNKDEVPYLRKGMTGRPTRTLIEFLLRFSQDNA
UniProt Q96IZ6, sequence (Q96IZ6 whole entry, looked up): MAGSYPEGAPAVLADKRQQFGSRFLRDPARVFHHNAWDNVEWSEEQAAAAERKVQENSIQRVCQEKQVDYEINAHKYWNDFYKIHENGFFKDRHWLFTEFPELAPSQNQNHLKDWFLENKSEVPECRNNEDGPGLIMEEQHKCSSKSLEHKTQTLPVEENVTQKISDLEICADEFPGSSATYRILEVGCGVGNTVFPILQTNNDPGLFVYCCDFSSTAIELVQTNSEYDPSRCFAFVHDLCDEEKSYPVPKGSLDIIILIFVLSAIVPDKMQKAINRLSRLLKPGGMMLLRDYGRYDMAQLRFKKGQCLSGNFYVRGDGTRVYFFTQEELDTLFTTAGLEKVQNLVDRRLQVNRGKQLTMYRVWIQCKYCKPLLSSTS
UniProt P52732, sequence (P52732 whole entry, looked up): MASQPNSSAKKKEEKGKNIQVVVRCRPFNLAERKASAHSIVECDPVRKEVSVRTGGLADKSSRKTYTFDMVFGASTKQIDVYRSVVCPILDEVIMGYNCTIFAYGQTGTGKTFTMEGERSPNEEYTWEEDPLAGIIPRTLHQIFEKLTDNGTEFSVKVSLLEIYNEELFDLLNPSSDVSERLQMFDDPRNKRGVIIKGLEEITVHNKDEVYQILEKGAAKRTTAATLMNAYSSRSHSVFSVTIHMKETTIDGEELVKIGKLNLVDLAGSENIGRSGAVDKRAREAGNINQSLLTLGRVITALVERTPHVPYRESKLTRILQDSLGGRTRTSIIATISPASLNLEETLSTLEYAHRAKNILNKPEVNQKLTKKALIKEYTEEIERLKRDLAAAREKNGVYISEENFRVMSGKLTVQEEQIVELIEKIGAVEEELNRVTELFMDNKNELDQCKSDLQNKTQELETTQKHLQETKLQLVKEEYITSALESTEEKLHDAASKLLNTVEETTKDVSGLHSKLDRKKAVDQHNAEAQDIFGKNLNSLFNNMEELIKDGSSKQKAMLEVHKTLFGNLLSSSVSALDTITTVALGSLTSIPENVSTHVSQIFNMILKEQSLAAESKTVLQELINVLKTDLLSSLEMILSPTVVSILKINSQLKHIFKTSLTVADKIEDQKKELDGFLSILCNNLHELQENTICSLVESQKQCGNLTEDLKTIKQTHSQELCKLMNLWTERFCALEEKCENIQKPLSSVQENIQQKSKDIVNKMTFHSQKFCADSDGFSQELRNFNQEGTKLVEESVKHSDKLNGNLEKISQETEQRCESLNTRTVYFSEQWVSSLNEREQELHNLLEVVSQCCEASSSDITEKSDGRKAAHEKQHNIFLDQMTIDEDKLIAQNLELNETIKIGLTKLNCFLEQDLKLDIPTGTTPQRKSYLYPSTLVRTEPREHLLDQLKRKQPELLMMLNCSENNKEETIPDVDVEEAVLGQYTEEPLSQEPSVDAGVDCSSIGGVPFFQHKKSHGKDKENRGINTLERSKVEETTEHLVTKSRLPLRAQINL
UniProt Q9GZY8, sequence (Q9GZY8 whole entry, looked up): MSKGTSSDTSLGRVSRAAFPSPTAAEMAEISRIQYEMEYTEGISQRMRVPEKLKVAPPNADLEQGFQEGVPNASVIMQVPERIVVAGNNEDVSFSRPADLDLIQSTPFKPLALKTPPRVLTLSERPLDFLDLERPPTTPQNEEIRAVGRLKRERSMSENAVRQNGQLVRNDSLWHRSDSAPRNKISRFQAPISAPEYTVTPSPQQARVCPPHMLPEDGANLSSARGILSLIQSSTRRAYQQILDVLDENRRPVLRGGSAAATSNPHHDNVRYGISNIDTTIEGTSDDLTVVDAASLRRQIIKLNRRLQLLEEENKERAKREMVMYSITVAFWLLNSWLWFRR
UniProt Q9H9A6, sequence (Q9H9A6 whole entry, looked up): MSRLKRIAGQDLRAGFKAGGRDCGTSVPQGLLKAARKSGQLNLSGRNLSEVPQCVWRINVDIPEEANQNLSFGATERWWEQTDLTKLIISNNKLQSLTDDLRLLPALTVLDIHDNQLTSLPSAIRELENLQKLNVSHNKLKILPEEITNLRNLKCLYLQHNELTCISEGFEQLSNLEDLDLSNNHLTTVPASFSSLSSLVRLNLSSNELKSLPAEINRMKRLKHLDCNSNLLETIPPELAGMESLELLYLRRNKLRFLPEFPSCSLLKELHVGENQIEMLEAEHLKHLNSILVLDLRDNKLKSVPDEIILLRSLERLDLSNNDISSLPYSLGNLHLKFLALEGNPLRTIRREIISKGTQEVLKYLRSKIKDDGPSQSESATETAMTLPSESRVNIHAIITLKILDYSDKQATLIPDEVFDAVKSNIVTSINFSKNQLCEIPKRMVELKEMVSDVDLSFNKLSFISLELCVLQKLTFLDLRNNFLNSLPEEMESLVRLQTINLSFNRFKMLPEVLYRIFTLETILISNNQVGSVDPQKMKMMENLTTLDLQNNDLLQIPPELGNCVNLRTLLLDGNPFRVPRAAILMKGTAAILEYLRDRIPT
UniProt Q8N3R9, sequence (Q8N3R9 whole entry, looked up): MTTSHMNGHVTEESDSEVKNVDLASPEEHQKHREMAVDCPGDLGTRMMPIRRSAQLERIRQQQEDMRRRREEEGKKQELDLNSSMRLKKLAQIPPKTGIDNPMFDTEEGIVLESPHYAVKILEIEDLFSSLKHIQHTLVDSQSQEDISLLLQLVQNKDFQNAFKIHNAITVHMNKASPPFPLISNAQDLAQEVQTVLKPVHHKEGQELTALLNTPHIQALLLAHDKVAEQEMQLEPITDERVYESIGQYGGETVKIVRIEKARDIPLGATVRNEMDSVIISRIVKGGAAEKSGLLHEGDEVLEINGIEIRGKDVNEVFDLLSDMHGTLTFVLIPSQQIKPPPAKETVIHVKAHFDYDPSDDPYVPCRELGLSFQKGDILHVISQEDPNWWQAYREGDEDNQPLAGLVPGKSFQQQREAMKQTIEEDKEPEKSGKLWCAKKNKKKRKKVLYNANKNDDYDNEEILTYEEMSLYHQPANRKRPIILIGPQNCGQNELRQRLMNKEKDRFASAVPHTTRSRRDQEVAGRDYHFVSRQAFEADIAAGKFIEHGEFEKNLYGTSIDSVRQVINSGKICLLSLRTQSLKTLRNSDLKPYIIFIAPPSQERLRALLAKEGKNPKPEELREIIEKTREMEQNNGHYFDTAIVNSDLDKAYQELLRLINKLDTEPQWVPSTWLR
UniProt P46734, sequence (P46734 whole entry, looked up): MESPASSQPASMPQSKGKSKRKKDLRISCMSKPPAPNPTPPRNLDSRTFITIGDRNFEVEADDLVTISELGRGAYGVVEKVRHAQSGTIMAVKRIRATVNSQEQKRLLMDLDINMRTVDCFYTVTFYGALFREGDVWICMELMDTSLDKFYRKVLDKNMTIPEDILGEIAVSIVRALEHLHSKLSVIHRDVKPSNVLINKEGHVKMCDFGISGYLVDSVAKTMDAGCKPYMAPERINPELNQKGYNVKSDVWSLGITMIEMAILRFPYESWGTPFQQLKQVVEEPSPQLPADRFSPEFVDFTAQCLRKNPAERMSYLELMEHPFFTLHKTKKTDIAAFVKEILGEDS

Target | log2 fold change [1] | log2 fold change [2] | log2 fold change [3] | log2 fold change [4] | log2 fold change [5]
KIF14 (UniProt Q15058) | 0.028 | -0.148 | 0.059 | -0.012 | 0.039
LRRC40 (UniProt Q9H9A6) | 0.001 | 0.003 | 0.003 | 0.012 | 0.034
KIF11 (UniProt P52732) | 0.008 | -0.001 | 0.006 | -0.002 | 0
MAP2K3 isoform 3 (UniProt P46734) | 0.035 | -0.021 | -0.024 | 0.043 | -0.006
LRRC7 (UniProt Q96NW7) | -0.001 | -0.047 | -0.309 | 0 | -0.001
MED14 (UniProt O60244) | -0.037 | 0.035 | 0.034 | -0.029 | 0
MRPL15 (UniProt Q9P015) | -0.016 | 0.04 | 0.003 | 0.04 | -0.212
LAP3 (UniProt P28838) | -0.043 | 0.021 | -0.139 | -0.056 | -0.285
KIFC3 isoform 6 (UniProt Q9BVG8) | 0.023 | 0.016 | -0.178 | -0.21 | -1.16 (active)
MARK1 (UniProt Q9P0L2) | -0.034 | 0.036 | 0.019 | -0.006 | 0.116
MLLT11 (UniProt Q13015) | 0.007 | -0.048 | 0.109 | -0.037 | 0.003
METTL2A (UniProt Q96IZ6) | 0.003 | -0.004 | 0.046 | 0 | 0.106
MBOAT2 (UniProt Q6ZWT7) | -0.011 | 0 | 0.121 | -0.022 | -0.017
LRPPRC (UniProt P42704) | -0.067 | 0.043 | 0.049 | 0.039 | 0.122
MORC3 (UniProt Q14149) | 0.013 | 0 | 0.003 | 0.013 | 0.012
MFF isoform 2 (UniProt Q9GZY8) | 0.044 | -0.029 | -0.009 | -0.049 | -0.125
MORC2 (UniProt Q9Y6X9) | -0.068 | 0.043 | 0.049 | -0.014 | 0.018
MPP5 (UniProt Q8N3R9) | -0.044 | 0.045 | -0.006 | 0.029 | -0.11
MAP2K5 (UniProt Q13163) | -0.046 | 0.155 | -0.045 | -0.407 | -0.02
MGAT5 (UniProt Q09328) | 0.088 | -0.027 | -0.171 | 0.017 | 0.083
LDAH isoform 2 (UniProt Q9H6V9) | -0.119 | 0.018 | 0.001 | 0.075 | -0.002
KIF4B (UniProt Q2VIQ3) | 0.035 | 0.009 | -0.02 | 0.029 | 0.013
MCU (UniProt Q8NE86) | 0.021 | 0.028 | -0.031 | -0.023 | 0.015
MAST2 (UniProt Q6P0Q8) | -0.257 | 0.027 | 0.073 | -0.074 | -0.028
